# The supplement of paper PMC4466140
# Columns and labels:
# Assay in all cases: SPOT peptide array binding signal intensity (averaged, normalized) (arbitrary units (background-subtracted, floor 0; scale differs between SH3 domains)); higher = stronger binding of the SH3 domain to the peptide
# AgAbp1 = biological target: AgAbp1
# Method in brief: (§1)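 Cellulose membranes carried synthetic 15-mer peptides with cysteines swapped for serines. These were incubated overnight at 4°C with 10 μg/ml of GST-fused SH3 domains from four yeast species in TBS-based blocking buffer. Binding signal, detected with anti-GST antibody and quantified in Genespotter, is the normalized, background-subtracted spot intensity averaged over replicates, in arbitrary units specific to each domain.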
# AgBbc1 = biological target: AgBbc1
# Method in brief: as §1
# AgBem1-D1 = biological target: AgBem1-D1
# Method in brief: as §1
# AgBzz1-D1 = biological target: AgBzz1-D1
# Method in brief: as §1
# AgBzz1-D2 = biological target: AgBzz1-D2
# Method in brief: as §1
# AgCyk3 = biological target: AgCyk3
# Method in brief: as §1
# AgFus1 = biological target: AgFus1
# Method in brief: as §1
# AgHof1 = biological target: AgHof1
# Method in brief: as §1
# AgHse1 = biological target: AgHse1
# Method in brief: as §1
# AgLsb1 = biological target: AgLsb1
# Method in brief: as §1
# AgLsb4 = biological target: AgLsb4
# Method in brief: as §1
# AgMyo5 = biological target: AgMyo5
# Method in brief: as §1
# AgNbp2 = biological target: AgNbp2
# Method in brief: as §1
# AgRvs167 = biological target: AgRvs167
# Method in brief: as §1
# AgSho1 = biological target: AgSho1
# Method in brief: as §1
# AgSla1-D1-D2 = biological target: AgSla1-D1-D2
# Method in brief: as §1
# AgSla1-D3 = biological target: AgSla1-D3
# Method in brief: as §1
# CaAbp1-D1 = biological target: CaAbp1-D1
# Method in brief: as §1
# CaAbp1-D2 = biological target: CaAbp1-D2
# Method in brief: as §1
# CaBbc1 = biological target: CaBbc1
# Method in brief: as §1
# CaBem1-D1 = biological target: CaBem1-D1
# Method in brief: as §1
# CaBzz1-D1 = biological target: CaBzz1-D1
# Method in brief: as §1
# CaBzz1-D2 = biological target: CaBzz1-D2
# Method in brief: as §1
# CaCyk3 = biological target: CaCyk3
# Method in brief: as §1
# CaFus1 = biological target: CaFus1
# Method in brief: as §1
# CaHof1 = biological target: CaHof1
# Method in brief: as §1
# CaHse1 = biological target: CaHse1
# Method in brief: as §1
# CaLsb1 = biological target: CaLsb1
# Method in brief: as §1
# CaLsb4 = biological target: CaLsb4
# Method in brief: as §1
# CaMyo5 = biological target: CaMyo5
# Method in brief: as §1
# CaNbp2 = biological target: CaNbp2
# Method in brief: as §1
# CaRvs167 = biological target: CaRvs167
# Method in brief: as §1
# CaRvs167-3 = biological target: CaRvs167-3
# Method in brief: as §1
# CaSho1 = biological target: CaSho1
# Method in brief: as §1
# CaSla1-D1-D2 = biological target: CaSla1-D1-D2
# Method in brief: as §1
# CaSla1-D3 = biological target: CaSla1-D3
# Method in brief: as §1
# ScAbp1 = biological target: ScAbp1
# Method in brief: as §1
# ScBbc1 = biological target: ScBbc1
# Method in brief: as §1
# ScBem1-D1 = biological target: ScBem1-D1
# Method in brief: as §1
# ScBzz1-D1 = biological target: ScBzz1-D1
# Method in brief: as §1
# ScBzz1-D2 = biological target: ScBzz1-D2
# Method in brief: as §1
# ScCyk3 = biological target: ScCyk3
# Method in brief: as §1
# ScFus1 = biological target: ScFus1
# Method in brief: as §1
# ScHof1 = biological target: ScHof1
# Method in brief: as §1
# ScHse1 = biological target: ScHse1
# Method in brief: as §1
# ScLsb1 = biological target: ScLsb1
# Method in brief: as §1
# ScLsb2 = biological target: ScLsb2
# Method in brief: as §1
# ScLsb3 = biological target: ScLsb3
# Method in brief: as §1
# ScLsb4 = biological target: ScLsb4
# Method in brief: as §1
# ScMyo3 = biological target: ScMyo3
# Method in brief: as §1
# ScMyo5 = biological target: ScMyo5
# Method in brief: as §1
# ScNbp2 = biological target: ScNbp2
# Method in brief: as §1
# ScPex13 = biological target: ScPex13
# Method in brief: as §1
# ScRvs167 = biological target: ScRvs167
# Method in brief: as §1
# ScSho1 = biological target: ScSho1
# Method in brief: as §1
# ScSla1-D1-D2 = biological target: ScSla1-D1-D2
# Method in brief: as §1
# ScSla1-D3 = biological target: ScSla1-D3
# Method in brief: as §1
# SpAbp1-D1 = biological target: SpAbp1-D1
# Method in brief: as §1
# SpBbc1 = biological target: SpBbc1
# Method in brief: as §1
# SpBzz1-D1 = biological target: SpBzz1-D1
# Method in brief: as §1
# SpBzz1-D2 = biological target: SpBzz1-D2
# Method in brief: as §1
# SpCyk3 = biological target: SpCyk3
# Method in brief: as §1
# SpHof1 = biological target: SpHof1
# Method in brief: as §1
# SpHof1-2 = biological target: SpHof1-2
# Method in brief: as §1
# SpHof1-3 = biological target: SpHof1-3
# Method in brief: as §1
# SpHse1 = biological target: SpHse1
# Method in brief: as §1
# SpLsb1 = biological target: SpLsb1
# Method in brief: as §1
# SpLsb4 = biological target: SpLsb4
# Method in brief: as §1
# SpMyo1 = biological target: SpMyo1
# Method in brief: as §1
# SpNbp2 = biological target: SpNbp2
# Method in brief: as §1
# SpPex13 = biological target: SpPex13
# Method in brief: as §1
# SpRvs167 = biological target: SpRvs167
# Method in brief: as §1
# SpSla1-D1-D2 = biological target: SpSla1-D1-D2
# Method in brief: as §1
# SpSla1-D3 = biological target: SpSla1-D3
# Method in brief: as §1
binder,measurement,setting,value
IAPIPMPKPNPTHIS,SPOT peptide array binding signal intensity,AgAbp1,≤ 0
same,SPOT peptide array binding signal intensity,AgBbc1,≤ 0
same,SPOT peptide array binding signal intensity,AgBem1-D1,7
same,SPOT peptide array binding signal intensity,AgBzz1-D1,≤ 0
same,SPOT peptide array binding signal intensity,AgBzz1-D2,4
same,SPOT peptide array binding signal intensity,AgCyk3,≤ 0
same,SPOT peptide array binding signal intensity,AgFus1,44.5
same,SPOT peptide array binding signal intensity,AgHof1,≤ 0
same,SPOT peptide array binding signal intensity,AgHse1,12
same,SPOT peptide array binding signal intensity,AgLsb1,≤ 0
same,SPOT peptide array binding signal intensity,AgLsb4,≤ 0
same,SPOT peptide array binding signal intensity,AgMyo5,≤ 0
same,SPOT peptide array binding signal intensity,AgNbp2,61.5
same,SPOT peptide array binding signal intensity,AgRvs167,0.333
same,SPOT peptide array binding signal intensity,AgSho1,32
same,SPOT peptide array binding signal intensity,AgSla1-D1-D2,≤ 0
same,SPOT peptide array binding signal intensity,AgSla1-D3,4.5
same,SPOT peptide array binding signal intensity,CaAbp1-D1,≤ 0
same,SPOT peptide array binding signal intensity,CaAbp1-D2,28.5
same,SPOT peptide array binding signal intensity,CaBbc1,≤ 0
same,SPOT peptide array binding signal intensity,CaBem1-D1,48.5
same,SPOT peptide array binding signal intensity,CaBzz1-D1,≤ 0
same,SPOT peptide array binding signal intensity,CaBzz1-D2,9.75
same,SPOT peptide array binding signal intensity,CaCyk3,≤ 0
same,SPOT peptide array binding signal intensity,CaFus1,170
same,SPOT peptide array binding signal intensity,CaHof1,0.5
same,SPOT peptide array binding signal intensity,CaHse1,33.8
same,SPOT peptide array binding signal intensity,CaLsb1,≤ 0
same,SPOT peptide array binding signal intensity,CaLsb4,51
same,SPOT peptide array binding signal intensity,CaMyo5,3
same,SPOT peptide array binding signal intensity,CaNbp2,430
same,SPOT peptide array binding signal intensity,CaRvs167,≤ 0
same,SPOT peptide array binding signal intensity,CaRvs167-3,≤ 0
same,SPOT peptide array binding signal intensity,CaSho1,305
same,SPOT peptide array binding signal intensity,CaSla1-D1-D2,58.5
same,SPOT peptide array binding signal intensity,CaSla1-D3,52.5
same,SPOT peptide array binding signal intensity,ScAbp1,≤ 0
same,SPOT peptide array binding signal intensity,ScBbc1,≤ 0
same,SPOT peptide array binding signal intensity,ScBem1-D1,≤ 0
same,SPOT peptide array binding signal intensity,ScBzz1-D1,≤ 0
same,SPOT peptide array binding signal intensity,ScBzz1-D2,≤ 0
same,SPOT peptide array binding signal intensity,ScCyk3,≤ 0
same,SPOT peptide array binding signal intensity,ScFus1,56
same,SPOT peptide array binding signal intensity,ScHof1,≤ 0
same,SPOT peptide array binding signal intensity,ScHse1,≤ 0
same,SPOT peptide array binding signal intensity,ScLsb1,≤ 0
same,SPOT peptide array binding signal intensity,ScLsb2,≤ 0
same,SPOT peptide array binding signal intensity,ScLsb3,≤ 0
same,SPOT peptide array binding signal intensity,ScLsb4,≤ 0
same,SPOT peptide array binding signal intensity,ScMyo3,≤ 0
same,SPOT peptide array binding signal intensity,ScMyo5,≤ 0
same,SPOT peptide array binding signal intensity,ScNbp2,158
same,SPOT peptide array binding signal intensity,ScPex13,22.2
same,SPOT peptide array binding signal intensity,ScRvs167,0.333
same,SPOT peptide array binding signal intensity,ScSho1,158
same,SPOT peptide array binding signal intensity,ScSla1-D1-D2,0.5
same,SPOT peptide array binding signal intensity,ScSla1-D3,81.5
same,SPOT peptide array binding signal intensity,SpAbp1-D1,8.5
same,SPOT peptide array binding signal intensity,SpBbc1,≤ 0
same,SPOT peptide array binding signal intensity,SpBzz1-D1,37.5
same,SPOT peptide array binding signal intensity,SpBzz1-D2,0.5
same,SPOT peptide array binding signal intensity,SpCyk3,≤ 0
same,SPOT peptide array binding signal intensity,SpHof1,≤ 0
same,SPOT peptide array binding signal intensity,SpHof1-2,7
same,SPOT peptide array binding signal intensity,SpHof1-3,≤ 0
same,SPOT peptide array binding signal intensity,SpHse1,217
same,SPOT peptide array binding signal intensity,SpLsb1,≤ 0
same,SPOT peptide array binding signal intensity,SpLsb4,92.5
same,SPOT peptide array binding signal intensity,SpMyo1,0.5
same,SPOT peptide array binding signal intensity,SpNbp2,29
same,SPOT peptide array binding signal intensity,SpPex13,2
same,SPOT peptide array binding signal intensity,SpRvs167,≤ 0
same,SPOT peptide array binding signal intensity,SpSla1-D1-D2,≤ 0
same,SPOT peptide array binding signal intensity,SpSla1-D3,32
